Assay results as given in PubChem BioAssay (EPA / NIEHS).
Records with an inconclusive call do not appear. The source made the active and inactive calls. Rule for the calls: active = hit-call score of the fitted dose curve at least 0.9, where 1 is the maximum; inconclusive = response in the unintended direction; inactive = score below 0.9.

Test: CLD_ACTIN_48hr: CellzDirect (CLD) Gene Expression Assay for Baseline Control (Actin) at 48 hours (AID 2283702)
Procedure: CLD_48hr is a cell-based, multiplexed-readout assay that uses hepatocyte, a human liver primary cell, with measurements taken at 48 hours after chemical dosing in a 96-well plate.CLD_ACTIN_48hr is one of 16 assay component(s) measured or calculated from the CLD_48hr assay. It is designed to make measurements of mRNA induction, a form of inducible reporter, as detected with chemiluminescence signals by Quantitative Nuclease Protection Assay (qNPA) technology.Data from the assay component CLD_ACTIN_48hr was analyzed at the endpoint, CLD_ACTIN_48hr, in the positive analysis fitting direction relative to DMSO as the negative control and baseline of activity. Using a type of inducible reporter, gain-of-signal activity can be used to understand changes in the reporter gene as they relate to the gene ACTA1. Furthermore, this assay endpoint can be referred to as a secondary readout, because this assay has produced multiple assay endpoints where this one serves a background control function. To generalize the intended target to other relatable targets, this assay endpoint is annotated to the background measurement intended target family, where subfamily is baseline control.
Human hepatocyte cultures were treated daily for two consecutive days with fresh dosing solutions containing appropriate concentrations of the 320 ToxCast chemicals (chemical identities were blinded to CellzDirect and other ToxCast collaborators), vehicle control (0.2% DMSO), and positive control inducers as summarized in Table 1. Due to the large number of treatment groups and chemicals examined, the ToxCast chemicals were divided into two groups (spanning two independent cultures of hepatocytes from separate donor preparations (Hu778: ToxCast plates 1 and 2; Hu776: ToxCast plates 3 and 4). Each preparation of human hepatocyte cultures was treated with respective vehicle control, medium only control, set of six positive controls/reference chemicals for the five hepatic receptor pathways, and a subset of eight of the ToxCast chemicals (indoxacarb, pyrithiobac-sodium, norflurazon, cyhalofop-butyl, methomyl, thiram, acetochlor, and propiconazole). These replicate data, coupled with internal replicates designed within the blinded ToxCast chemical library, provided additional data to evaluate interindividual differences between hepatocyte preparations and their potential impact on chemical profiles.Cell morphology and integrity were evaluated using phase-contrast microscopy as an indicator of hepatocyte cell health (Tyson & Green, 1987). Cultures for each treatment group (i.e., media, vehicle [0.2% DMSO], positive control inducers [multiple concentrations], and the ToxCast chemicals [multiple concentrations]) were observed and cell morphology was assessed relative to vehicle control cultures at each harvest time point (0, 6, 24, or 48 h). […] Images were evaluated at the conclusion of the study to assess changes in cell integrity and account for the effects of chemical exposure on uncharacteristic changes in concentration-dependent gene expression profiles. The results from these determinations of apparent cytotoxicity were annotated (yes/no) alongside the corresponding qNPA data for reference.At the conclusion of each treatment period, hepatocyte cultures (96-well) were washed with 1 volume of HBSS, lysed by addition of 25 ul ArrayPlate lysis buffer (HTG, Tucson, AZ), and 70 ul/well of Denaturation Oil, denatured by incubation at 95C for 10 min, and frozen at approximately -70C until analysis by nuclease protection assay (qNPA) (Roberts et al., 2007). For qNPA analysis, cell lysates were thawed at 50C for approximately 30 min, qNPA probes were added, and samples were incubated at 95C for 10 min to begin the detection process by denaturing the target RNA, dissociating the duplexes and secondary structure hybridization. At the conclusion of the hybridization period, S1 nuclease reagent was added to each sample to digest all nonprotected nucleotides at 50C for 60-90 min. […]

Row | SMILES | outcome
1 | CC(C)=CC1C(C(=O)OCN2C(=O)C3=C(CCCC3)C2=O)C1(C)C (configuration not stated) | inactive
2 | CNC(=O)ON=C(SC)C(=O)N(C)C | inactive
3 | CCC(CC)Nc1c([N+](=O)[O-])cc(C)c(C)c1[N+](=O)[O-] | inactive
4 | COP(=O)(OC)C(O)C(Cl)(Cl)Cl (configuration not stated) | inactive
5 | CCc1cccc(CC)c1N(COC)C(=O)CCl | inactive
6 | CSC1=N[C@@](C)(c2ccccc2)C(=O)N1Nc1ccccc1 | inactive
7 | CC(Oc1cccc(Cl)c1)C(=O)O (configuration not stated) | inactive
8 | N#CSCSC#N | inactive
9 | C[Si](Cn1cncn1)(c1ccc(F)cc1)c1ccc(F)cc1 | inactive
10 | CCCCOC(=O)[C@@H](C)Oc1ccc(Oc2ccc(C#N)cc2F)cc1 | inactive
11 | Nc1nc(N)nc(NC2CC2)n1 | inactive
12 | CNC(=O)Oc1cccc2c1OC(C)(C)O2 | inactive
13 | COc1ccc(C(=CC(=O)N2CCOCC2)c2ccc(Cl)cc2)cc1OC | inactive
14 | CC1(C(=O)Nc2ccc(O)c(Cl)c2Cl)CCCCC1 | inactive
15 | C=C(C)[C@H]1Cc2c(ccc3c2O[C@@H]2COc4cc(OC)c(OC)cc4[C@@H]2C3=O)O1 | inactive
16 | COP(=O)(OC)SCn1c(=O)oc2cc(Cl)cnc21 | inactive

Row | SMILES | outcome
17 | C[N+]1(C)CCCCC1 | inactive
18 | CCc1cnc(C2=NC(C)(C(C)C)C(=O)N2)c(C(=O)O)c1 (configuration not stated) | inactive
19 | CON=C(C(=O)OC)c1ccccc1CON=C(C)c1cccc(C(F)(F)F)c1 | inactive
20 | CCCOCC(=Nc1ccc(Cl)cc1C(F)(F)F)n1ccnc1 | inactive
21 | CCCOc1nn(C(=O)NS(=O)(=O)c2ccccc2C(=O)OC)c(=O)n1C | inactive
22 | CC(=NC#N)N(C)Cc1ccc(Cl)nc1 | inactive
23 | CNC(=O)ON=C(C)SC | inactive
24 | O=c1ccc(=O)[nH][nH]1 | inactive
25 | Cc1nn(-c2cc(NS(C)(=O)=O)c(Cl)cc2Cl)c(=O)n1C(F)F | inactive
26 | CN1COCN(Cc2cnc(Cl)s2)C1=N[N+](=O)[O-] | inactive
27 | COc1cc(OC)nc(Sc2cccc(Cl)c2C(=O)O)n1 | inactive
28 | COP(=O)(OC)OC(Br)C(Cl)(Cl)Br (configuration not stated) | inactive
29 | CC[C@H](C)[C@H]1O[C@]2(C=C[C@@H]1C)C[C@@H]1C[C@@H](C/C=C(\C)[C@@H](O[C@H]3C[C@H](OC)[C@@H](O[C@H]4C[C@H](OC)[C@@H](NC)[C@H](C)O4)[C@H](C)O3)[C@@H](C)/C=C/C=C3\CO[C@@H]4[C@H](O)C(C)=C[C@@H](C(=O)O1)[C@]34O)O2 | inactive
30 | CC1=NNC(=O)N(/N=C/c2cccnc2)C1 | inactive
31 | CC(C)N(C(=O)SCC(Cl)=C(Cl)Cl)C(C)C | inactive
32 | S=C1NCCN1 | inactive
